For 13 molecules, growth results are on record in PubChem BioAssay (NCI).

About 83,000 compounds went through this panel and 20% of them were active in at least one assay; those are over-represented in the sample as a whole.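 Note: values are percent growth. 100 is the growth of untreated cells, values between 100 and 0 indicate rising inhibition; between -100 and 0 indicates cell death.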 A number with no mark means an inactive call. Activity calls are given as the source filed them. The calls were made as follows: active = growth percent below 10; inactive = the rest.

Among the test systems are SK-MEL-2 melanoma; EKVX NSCLC; SN12C renal; UO-31 renal; TK-10 renal; ACHN renal; A498 renal; CCRF-CEM leukemia; MOLT-4 leukemia; SR leukemia.
What all share (experiment): NCI-60 one-dose screen, 48 h (100 = growth as untreated, 0 = no growth, -100 = all killed)
What all share (settings): 10 µM unless noted

`O=C(Nc1cc(Br)ccn1)c1cc2cc(Nc3nc(-c4ccccc4)nc4ccccc34)ccc2oc1=O`: the growth with SK-MEL-2 melanoma is 90.8%; in the test with EKVX NSCLC, 109%; in the test with SN12C renal, 110%; in the test on UO-31 renal, 75.4%; with TK-10 renal, 106%; with ACHN renal, 103%. Also, the growth is 112% in the test with A498 renal, 107% in the test on CCRF-CEM leukemia, 100% in the test with MOLT-4 leukemia and 82.2% with SR leukemia.

As for `COc1ccc2[nH]c(=O)c(/C=C/C(=O)/C=C/c3ccc(O)c(OC)c3)cc2c1`, the growth is 78.3% in the test with SK-MEL-2 melanoma; 59.4% in the test on EKVX NSCLC; 4.69% (active) in the test on SN12C renal; -70.8% (active) in the test with UO-31 renal; 61.1% with TK-10 renal; 49.9% with ACHN renal. For the same molecule, the growth in the test with A498 renal is 89.7%; with CCRF-CEM leukemia, 3.63% (active); with MOLT-4 leukemia, 21%; in the test with SR leukemia, 1.27% (active).

For `COc1ccc(-c2nc(C#N)c(NCC(c3ccc(Cl)cc3)N3CCCCC3)o2)cc1` (stereo not given), the growth with SK-MEL-2 melanoma is 109%; in the test on EKVX NSCLC, 95.6%; in the test on SN12C renal, 103%; in the test with UO-31 renal, 72%; with TK-10 renal, 112%; in the test with ACHN renal it was 91.7%. Moreover, the growth is 108% in the test with A498 renal, 86.9% in the test on CCRF-CEM leukemia, 75.9% with MOLT-4 leukemia and 74.5% in the test with SR leukemia.

For the molecule `COc1ccc(Nc2nc(SCC(C)C)nc(-c3ccc(F)cc3)c2C#N)cc1`, the growth in the test on SK-MEL-2 melanoma was 72.4%; in the test with EKVX NSCLC it was 69.4%; in the test on SN12C renal it was 85.9%; in the test on UO-31 renal, 68.9%; in the test on TK-10 renal, 92.1%; with ACHN renal, 72%. In addition, the growth with A498 renal is 30.7%; with CCRF-CEM leukemia, 33.3%; in the test with MOLT-4 leukemia, 57.2%; in the test on SR leukemia, 20.1%.

With `COc1ccc2cc(/C=C3\N=C(c4cc(OC)c(OC)c(OC)c4)OC3=O)c(OC)nc2c1`, the growth with SK-MEL-2 melanoma was 106%; with EKVX NSCLC, 103%; in the test on SN12C renal it was 94.2%; in the test with UO-31 renal, 95.8%; with TK-10 renal, 106%; with ACHN renal it was 101%. Moreover, the growth in the test on A498 renal is 99.5%; in the test with CCRF-CEM leukemia, 111%; with MOLT-4 leukemia it was 94.8%; in the test on SR leukemia, 95.8%.

`Nc1c(C(=O)Nc2ccccc2)sc2nc3c(cc12)CN(C(=O)OCc1ccccc1)CC3`: the growth in the test on SK-MEL-2 melanoma was 31.8%; in the test on EKVX NSCLC, 69.6%; in the test on SN12C renal, 66%; with UO-31 renal, 67.5%; in the test on TK-10 renal, 98.8%; in the test with ACHN renal, 60.2%. Besides, the growth with A498 renal is 44.6%; in the test on CCRF-CEM leukemia, 31.8%; with MOLT-4 leukemia, 37.8%; with SR leukemia, 25.1%.

Take `C=C1C(=O)O[C@H]2[C@H]1CC/C(COC(=O)N1CCC[C@H]1C(=O)Nc1ccc(OC)c(C(N)=O)c1O)=C\CC[C@@]1(C)O[C@@H]21`: the growth was 66.5% with SK-MEL-2 melanoma; 77% in the test with EKVX NSCLC; 12.9% in the test on SN12C renal; 41.2% in the test on UO-31 renal; -4.11% (active) in the test with TK-10 renal; 30.6% in the test on ACHN renal. For the same molecule, the growth with A498 renal was 87.9%; with CCRF-CEM leukemia, -12.6% (active); in the test on MOLT-4 leukemia, 8.14% (active); in the test on SR leukemia it was 13.9%.

`COc1cc(N=Nc2cc(S(=O)(=O)O)cc3cc(S(=O)(=O)O)cc(O)c23)c(C)cc1N=Nc1c(S(=O)(=O)O)cc2cc(Nc3ccccc3)ccc2c1O`: the growth was 103% in the test on SK-MEL-2 melanoma; 107% in the test with EKVX NSCLC; 103% with SN12C renal; 81.3% with UO-31 renal; 91.1% in the test on TK-10 renal; 108% in the test with ACHN renal. For the same molecule, the growth was 108% in the test on A498 renal, 100% in the test with CCRF-CEM leukemia, 86.8% in the test on MOLT-4 leukemia and 76.5% with SR leukemia.

With `S=c1ssnc1-c1cc2ccccc2o1`, the growth in the test with SK-MEL-2 melanoma is 91.2%; in the test on EKVX NSCLC, 76.6%; with SN12C renal it was 98.8%; in the test with UO-31 renal it was 52.5%; in the test with TK-10 renal, 98.4%; in the test with ACHN renal, 80.3%. The growth in the test on A498 renal was 103%; with CCRF-CEM leukemia it was 7.9% (active); in the test with MOLT-4 leukemia, 51.1%; in the test on SR leukemia, 41.6%.

Take `COc1ccc2nc(-c3ccc(Cl)cc3)cc(-c3nnc(SC/C(=N/O)c4ccccc4)o3)c2c1`: the growth with SK-MEL-2 melanoma is 61.3%; in the test on EKVX NSCLC it was 72.8%; in the test on SN12C renal it was 17.5%; in the test on UO-31 renal it was 89.7%; in the test with TK-10 renal, 75%; with ACHN renal, 47.5%. Also, the growth in the test on A498 renal was 63.5%; in the test on CCRF-CEM leukemia it was 54.1%; with MOLT-4 leukemia, 52.5%; in the test with SR leukemia, 7.97% (active).

Take `Nc1c(C(=O)Nc2ccccn2)sc2nc3c(cc12)CCCCCC3`: the growth with SK-MEL-2 melanoma is 11.5%; in the test with EKVX NSCLC it was 31.8%; with SN12C renal, 39.2%; in the test with UO-31 renal, 35.5%; in the test on TK-10 renal, 35.7%; in the test on ACHN renal, 36.1%. In addition, the growth was 15% in the test with A498 renal, 5.58% (active) in the test with CCRF-CEM leukemia, 16.3% in the test on MOLT-4 leukemia and 7.99% (active) in the test with SR leukemia.

As to `COc1ccc2nc(-c3ccc(OC)c(OC)c3)cc(-c3nnc(SCC(=O)Nc4ccc(/C(C)=N\O)cc4)n3-c3ccccc3)c2c1`, the growth in the test on SK-MEL-2 melanoma was 80.7%; in the test with EKVX NSCLC it was 88.8%; with SN12C renal it was 80.7%; in the test on UO-31 renal, 54.2%; in the test with TK-10 renal it was 65.9%; in the test with ACHN renal, 75.5%. The growth was 77.9% with A498 renal, 40% in the test with CCRF-CEM leukemia, 33.8% in the test with MOLT-4 leukemia and 54.7% in the test with SR leukemia.

For `Cc1ccn2c3c(c(C(=O)O)c2c1)C(=O)c1ccccc1C3=O`, the growth in the test with SK-MEL-2 melanoma is 68.9%; with EKVX NSCLC, 83%; with SN12C renal, 78.8%; in the test on UO-31 renal it was 63.7%; in the test with TK-10 renal, 142%; in the test on ACHN renal it was 86.2%. The growth in the test with A498 renal was 89.2%; with CCRF-CEM leukemia it was 89.5%; with MOLT-4 leukemia, 84.8%; with SR leukemia it was 80%.
